# GLP1R inv ag – qHTS of GLP-1 Receptor Inverse Agonists (Inhibition Mode). HEK293 GLP-1R CRE-luciferase, luminescence, 24 h; GLP-1R form is constitutively active. Potency, µM (highest dose often 38.3 µM), for the others: at the highest dose activity change, negative = inhibition, actives largely listed as inhibitors. 410,000 compounds, 1.6% hits. AID 624417, 2012; note: % is set by controls: 0 for no effect and ±100 for the full control effect; nearly all actives have a fitted effect of over 55% in size
# Target sequence (P43220 whole entry, looked up): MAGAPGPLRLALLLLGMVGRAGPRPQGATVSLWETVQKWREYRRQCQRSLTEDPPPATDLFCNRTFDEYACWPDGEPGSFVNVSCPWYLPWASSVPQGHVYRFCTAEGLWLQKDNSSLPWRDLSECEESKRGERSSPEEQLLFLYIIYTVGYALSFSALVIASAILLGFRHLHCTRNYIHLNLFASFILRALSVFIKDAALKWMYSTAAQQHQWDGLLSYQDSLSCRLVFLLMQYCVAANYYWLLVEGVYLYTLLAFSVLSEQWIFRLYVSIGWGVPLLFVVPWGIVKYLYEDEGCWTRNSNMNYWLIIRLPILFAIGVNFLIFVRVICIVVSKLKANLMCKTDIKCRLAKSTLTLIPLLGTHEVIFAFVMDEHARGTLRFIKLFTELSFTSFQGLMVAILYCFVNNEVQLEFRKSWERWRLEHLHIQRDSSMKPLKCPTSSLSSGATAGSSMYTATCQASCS
#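 Readout was luciferase luminescence, measured 12 min after detection reagent at room temperature. Beforehand, GLP-1R reporter HEK293 cells had sat 12 h, then received compounds for 24 hr at 37 deg C.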
# BRCA1 expr up – qHTS Assay to Identify Small Molecule Activators of BRCA1 Expression | MCF7-BRCA1-FFLuc reporter, luminescence, 48 h; response scale: scaled: vehicle 0%, 10 µM genistein 100% | Potency, µM (top dose mostly 46.1 µM), for the others: at the top dose activation, hits mostly activators | 380,000 compounds, 1.1% hits | AID 624202, 2012; note: nearly all actives have a fitted effect of over 80% in size
#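 Activators of BRCA1 expression were detected as increased firefly luciferase luminescence in engineered MCF7 cells after 48 h compound incubation. Signals were scaled to genistein 10 microM as full activation.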
# GLP1R ag – qHTS of GLP-1 Receptor Agonists | HEK293 GLP-1R CRE-luciferase, luminescence, 4-6 h; cells express a hypersensitive GLP-1R form | Potency, µM (titrated, usually from 45.6 µM), for the others: at the highest dose activation, most hits filed as activators | 380,000 compounds, 0.007% hits; note: % of control where 0% means no effect
# GLP1R cytotox – qHTS of GLP-1 Receptor Inverse Agonists: Cytotox Screen; HEK293 cAMP-luciferase reporter cells, luminescence, 24 h; Potency, µM (top dose mostly 38.3 µM), without a hit: at the highest dose activity change, negative = inhibition, most hits filed as inhibitors; 410,000 compounds, 0.13% hits;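 note: loss of luciferase light is scored as toxicity; % is set by controls: 0 for no effect and ±100 for the full control effect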
#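 1536-well qHTS counterscreen of the MLSMR; 200 cells/uL, 12 h pre-incubation, 23 nL cpd, 24 h at 37 deg C 5% CO2, luciferase detection reagent, 12 min RT, luminescence. Inhibition = undesired.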
# * hit, by the source's call; ? = inconclusive; . = not tested or not shown; [ ] = another dose, or the depositor's remark. The list is not random: actives were taken first. Their share in the collection is about 2.6%. Calls come from the whole dose curve; as a rule, active = well fitted curve in the direction sought with a large enough effect; inconclusive = small, poorly fitted or top-dose-only effect, or another doubt; inactive = no such curve, though single readings can be large; an effect the other way counts as inactive or inconclusive. Potency is the fitted concentration of half-maximal effect.
SMILES,GLP1R inv ag,BRCA1 expr up,GLP1R ag,GLP1R cytotox
COc1ccc([N+](=O)[O-])cc1NC(=S)NC(NC(C)=O)C(Cl)(Cl)Cl (centres undefined),?,-3.4%,-1.3%,2.0%
COc1ccc(CNC(=O)[C@H](CCSC)NC(=O)N2CCn3c2nc2ccccc23)cc1,5.01µM*,-5.0%,16.1%,-14.8%
O=C(Nc1ccncc1)c1cnn2c1NC(=C1CC1)C=C2C(F)F,.,12.9%,.,.
CCOc1ccccc1NC(=O)C1CCCN(c2ncnc3onc(-c4ccc(F)cc4)c23)C1 (centres undefined),-3.8%,.,.,1.4%
Cc1c(NP(=O)(c2ccc(Br)cc2)c2ccc(Br)cc2)c(=O)n(-c2ccccc2)n1C,11.2µM*,-5.5%,10.5%,-14.6%
O=C(Nc1nccs1)c1cc(-c2ccccc2)nc2ccccc12,5.01µM*,-24.0%,1.5%,-4.5%
Cc1ccc(S(=O)(=O)NC(CC(C)C)C(=O)NCC(c2ccco2)N2CCCCC2)cc1 (centres undefined),4.47µM*,12.2%,-3.3%,-0.8%
CCC(=O)Nc1cccc(-c2cc3ccccc3oc2=O)c1,3.4%,10µM*,14.7%,7.1%
COc1cccc(CN(C)C(c2ccccc2)c2ccccc2)c1OC,?,-20.6%,1.8%,27.0%
Cc1ccc(Nc2cc(C)c(C#N)c3nc4ccccc4n23)c(C)c1,12.8%,-6.9%,-0.2%,2.2%
COc1cccc(CNS(=O)(=O)c2c(C(=O)N3CCC(C)CC3)c(C)n(C)c2C)c1,-4.1%,.,.,-4.8%
Cc1nc(-c2cccc(NC(=O)c3ccco3)c2)cs1,8.0%,38.6%,12.2%,-6.1%
O=C(Nc1cc(C(F)(F)F)ccc1Cl)C(NCc1ccccc1)c1ccccc1 (centres undefined),3.55µM*,-23.7%,0.4%,-5.5%
CCCCCCn1cnc2c(oc3nc4c(cc32)CCCC4)c1=O,23.4%,3.55µM*,-4.6%,1.1%
O=C(CC(c1ccccc1)c1ccccc1O)NCCc1ccccc1 (centres undefined),?,-10.8%,5.4%,4.0%
C/C(=N\NC(=S)NCCc1ccccc1)c1ccc(Cl)cc1,10µM*,-38.9%,?,?
CCCc1cc(=O)n2[nH]c(-c3ccc(Cl)cc3)cc2n1,3.3%,7.08µM*,0.0%,-9.1%
O=C(Cc1ccc(OCCC2CCCCC2)cc1)NO,.,2.6%,.,.
COc1cccc(CNC(=O)C2CCN(S(=O)(=O)c3ccc4c(c3)CCCN4C(C)=O)CC2)c1,12.3%,.,.,4.8%
Cc1ccc(C)c(N2CCN(C3(c4ccccc4)C(=O)c4ccccc4C3=O)CC2)c1,?,.,.,9.1%
Clc1ccc(-c2nnc(-c3ccco3)o2)cc1,5.2%,5.62µM*,-4.9%,6.2%
Cc1nc(-c2ccc(C(=O)Nc3ccccc3F)cc2)cs1,?,10µM*,-0.4%,12.8%
COc1ccc(NC(=O)CCCNC(=O)c2ccc(Cl)cc2)cc1S(=O)(=O)N1CCCCC1,7.2%,-4.2%,-2.1%,2.2%
CN(CC(=O)Nc1ccc(F)cc1F)S(=O)(=O)c1ccc(C(=O)N2CCOCC2)s1,6.9%,0.0%,.,0.1%
COc1ccc(C2(C)NC(=O)N(CC(=O)Nc3ccc(Br)c(C)c3)C2=O)cc1OC (centres undefined),?,-42.3%,17.9%,12.0%
SMILES,GLP1R inv ag,BRCA1 expr up,GLP1R ag,GLP1R cytotox
Cc1ccc(-c2cc(N)n(-c3ccc(F)cc3)n2)cc1,8.3%[0.307 µM],5.01µM*,8.9%,-1.1%[0.307 µM]
Cc1cccc(NC(=O)CCN2CCN(c3ccccc3F)CC2)c1,-23.4%,.,.,1.2%
O=C(CC(c1ccccc1)c1cc(Br)ccc1O)NCc1ccco1 (centres undefined),11.2µM*,-32.5%,-18.1%,-9.9%
Cc1cccc(CCNC(=O)C2CCC(CNS(=O)(=O)c3c(C)cc(C)cc3C)CC2)c1 (centres undefined),?,.,.,-10.7%
NC(=O)C1CC(=O)N(c2ccc(OCc3ccc(Cl)c(Cl)c3)cc2)C1 (centres undefined),-2.3%,10µM*,-1.6%,-8.5%
CCOc1ccc(NC(=O)C2CC(=O)NC(=Nc3ccc(Cl)c(Cl)c3)S2)cc1 (centres undefined),-7.0%,0.0%,-1.5%,0.9%
N#CCc1nc2ccccc2c(=O)[nH]1,-0.9%,-16.7%,3.0%,41.2%
O=C(NCCc1c[nH]c2ccccc12)C(=O)Nc1ccccc1,?,11.2µM*,14.0%,-12.9%
CN(C)c1ccc(/C=C/c2ccnc3ccccc23)c(N)c1,.,-68.9%,.,.
O=C(Nc1ccc2oc(-c3cccnc3)nc2c1)c1ccc(-c2ccccc2)o1,?,.,.,-26.2%
CCOC(=O)/C=C1/SCC(=O)N1Cc1ccc(Br)cc1,5.62µM*,-23.3%,10.6%,-8.3%
COc1ccc(N(C(=O)c2ccccc2C)S(=O)(=O)c2cccs2)cc1,?,-72.4%,7.1%,-40.6%
O=C(NCC1CCCO1)c1csc2c1CCCCC2 (centres undefined),1.7%,68.3%,2.3%,9.0%
C/C(=N\Nc1ccc(Cl)c(C(=O)O)c1)c1cccc([N+](=O)[O-])c1,28.1%,14.1µM*,-7.0%,6.0%
Cc1cc(C)cc(-n2ccn(CC(=O)Nc3ccccc3F)c(=O)c2=O)c1,-2.5%,.,.,0.7%
CC1=C(C(=O)Nc2cccc(F)c2)C(c2ccsc2)C2=C(CC(C)(C)CC2=O)N1 (centres undefined),3.98µM*,-73.5%,14.1%,-22.5%
Cc1c2cc(O)c(=O)cc-2oc2cc(O)c(O)cc12,0.0%,-18.0%,-4.1%,?
O=c1c2ccccc2cnn1Cc1ccc(Cl)c(Cl)c1,10µM*,-20.4%,34.4%,12.1%
Cc1ccccc1Nc1nc(NCc2ccco2)c2ccccc2n1,3.98µM*,-42.7%,-0.5%,?
CC(C)(C)OC(=O)N1CCC(c2cc(-c3cccs3)n[nH]2)CC1,10µM*,0.0%,20.7%,-4.5%
CC(C)CNC(=S)N1CCN(C(c2ccccc2)c2ccccc2)CC1,2.82µM*,-59.5%,3.0%,-11.4%
COc1ccccc1/C=C1\C=Cc2ccccc21,.,5.9%,.,.
C/C(=N\NC(=S)Nc1ccc(C)cc1)c1cccc(N)c1,?,-2.7%,10.4%,4.47µM*
COc1ccc(Nc2ncnc3c2nc2n3CCCCC2)cc1,-2.5%,10µM*,2.5%,-4.7%
C[C@@H]1CN([C@@H](C)CO)C(=O)c2ccccc2-c2ccccc2CO[C@@H]1CN(C)S(=O)(=O)c1ccc(C(F)(F)F)cc1,10µM*,-24.3%,9.6%,-42.3%
CC(C)C[C@@H](NC(=O)[C@@H](COC(C)(C)C)NC(=O)[C@H](Cc1ccc(O)cc1)NC(=O)[C@@H](CO)NC(=O)[C@@H](Cc1c[nH]c2ccccc12)NC(=O)[C@@H](Cc1cnc[nH]1)NC(=O)[C@@H]1CCC(=O)N1)C(=O)N[C@H](CCCN=C(N)N)C(=O)N1CCC[C@H]1C(=O)NNC(N)=O,.,.,-1.3%,.
O=C(N/N=C/c1ccc(O)cc1)c1ccc(COc2cc(Cl)ccc2Cl)o1,1.41µM*,-47.0%,-3.8%,-27.6%
Cc1nc2ccc(S(=O)(=O)CCC(=O)Nc3ccc(F)cc3C)cc2s1,2.9%,.,.,-7.5%

# From PubChem
